In PubChem BioAssay AID1159580 (chemical genetic matrix, 2015):
In all, about 5,500 compounds went through this assay and about 2,000 (36%) were called active. Another 18% or so got no clear call; they are omitted. Cut-off read from the data, not from the text of the source: active = normalized growth mostly below about 0.91 (no sharp cut-off); inconclusive = no clear call, values can overlap the other calls; inactive = mostly above about 0.92. The list shows a part of the results.

Assay: chemical genetic growth profiling, strain panel (AID 1159580);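 note: tested at 20 µM; growth read once vehicle control cultures reached saturation at 30 °C; 1 = growth at the plate median or of vehicle wells; lower values mean less growth of the strain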
Conditions: growth OD

Measured: normalized growth

CC[C@H](C)C(=O)O[C@H]1C[C@@H](C)C=C2C=C[C@H](C)[C@H](CC[C@@H]3C[C@@H](O)CC(=O)O3)[C@H]21
inactive: S. cerevisiae deletion strains, locus YJR075W, strain HOC1, stronger effect = lower value 0.997 | S. cerevisiae deletion strains, locus YKL009W, strain mrt4, stronger effect = lower value 0.959 | S. cerevisiae deletion strains, locus YKL068W, stronger effect = lower value 0.988 | S. cerevisiae deletion strains, locus YKL085W, strain MDH1 (second series), stronger effect = lower value 0.993 | S. cerevisiae deletion strains, locus YKL085W, strain MDH1, stronger effect = lower value 0.993 | S. cerevisiae deletion strains, locus YKL160W, strain elf1, stronger effect = lower value 1 | S. cerevisiae deletion strains, locus YKL190W, strain CNB1, stronger effect = lower value 0.992 | S. cerevisiae deletion strains, locus YKR001C, strain vps1, stronger effect = lower value 0.986 | S. cerevisiae deletion strains, locus YKR026C, strain gcn3, stronger effect = lower value 0.999 | S. cerevisiae deletion strains, locus YKR091W, strain srl3, stronger effect = lower value 1 | S. cerevisiae deletion strains, locus YLL001W, strain dnm1, stronger effect = lower value 1.02 | S. cerevisiae deletion strains, locus YLL026W, stronger effect = lower value 1.01 | S. cerevisiae deletion strains, locus YLL041C, strain sdh2, stronger effect = lower value 1 | S. cerevisiae deletion strains, locus YLR027C, strain aat2, stronger effect = lower value 1.01 | S. cerevisiae deletion strains, locus YLR039C, strain RIC1, stronger effect = lower value 0.971 | S. cerevisiae deletion strains, locus YLR058C, strain SHM2, stronger effect = lower value 0.957 | S. cerevisiae deletion strains, locus YLR102C, strain apc9, stronger effect = lower value 0.994 | S. cerevisiae deletion strains, locus YLR113W, strain HOG1, stronger effect = lower value 1 | S. cerevisiae deletion strains, locus YLR221C, strain rsa3, stronger effect = lower value 1.01 | S. cerevisiae deletion strains, locus YLR258W, strain gsy2, stronger effect = lower value 1.01 | S. cerevisiae deletion strains, locus YLR262C, strain YPT6 (second series), stronger effect = lower value 1.11 | S. cerevisiae deletion strains, locus YLR262C, strain YPT6, stronger effect = lower value 0.916 | S. cerevisiae deletion strains, locus YLR268W, strain sec22, stronger effect = lower value 1.06 | S. cerevisiae deletion strains, locus YLR320W, strain mms22, stronger effect = lower value 0.992 | S. cerevisiae deletion strains, locus YLR330W, strain CHS5, stronger effect = lower value 0.969 | S. cerevisiae deletion strains, locus YLR342W, strain FKS1 (second series), stronger effect = lower value 0.968 | S. cerevisiae deletion strains, locus YLR342W, strain FKS1, stronger effect = lower value 1 | S. cerevisiae deletion strains, locus YLR357W, strain rsc2, stronger effect = lower value 0.908 | S. cerevisiae deletion strains, locus YLR370C, strain arc18, stronger effect = lower value 1.02 | S. cerevisiae deletion strains, locus YLR371W, strain rom2, stronger effect = lower value 0.982 | S. cerevisiae deletion strains, locus YLR384C, strain iki3, stronger effect = lower value 1.01 | S. cerevisiae deletion strains, locus YLR418C, strain cdc73, stronger effect = lower value 0.908 | S. cerevisiae deletion strains, locus YML016C, strain PPZ1, stronger effect = lower value 0.977 | S. cerevisiae deletion strains, locus YML032C, strain rad52, stronger effect = lower value 1.01 | S. cerevisiae deletion strains, locus YML120C, strain ndi1, stronger effect = lower value 1.01 | S. cerevisiae deletion strains, locus YML124C, strain tub3, stronger effect = lower value 0.98 | S. cerevisiae deletion strains, locus YMR058W, strain fet3, stronger effect = lower value 1 | S. cerevisiae deletion strains, locus YMR078C, strain ctf18, stronger effect = lower value 0.987 | S. cerevisiae deletion strains, locus YMR125W, strain sto1, stronger effect = lower value 0.984 | S. cerevisiae deletion strains, locus YMR129W, stronger effect = lower value 1.01 | S. cerevisiae deletion strains, locus YMR205C, strain PFK2, stronger effect = lower value 1 | S. cerevisiae deletion strains, locus YMR223W, strain ubp8, stronger effect = lower value 0.948 | S. cerevisiae deletion strains, locus YMR231W, strain pep5, stronger effect = lower value 0.998 | S. cerevisiae deletion strains, locus YMR263W, strain SAP30, stronger effect = lower value 0.987 | S. cerevisiae deletion strains, locus YMR307W, strain GAS1, stronger effect = lower value 0.984 | S. cerevisiae deletion strains, locus YNL067W, strain RPL9B, stronger effect = lower value 1.01 | S. cerevisiae deletion strains, locus YNL071W, strain lat1, stronger effect = lower value 1.01 | S. cerevisiae deletion strains, locus YNL128W, strain TEP1, stronger effect = lower value 0.97 | S. cerevisiae deletion strains, locus YNL153C, strain GIM3, stronger effect = lower value 1.02 | S. cerevisiae deletion strains, locus YNL183C, strain NPR1, stronger effect = lower value 0.939 | S. cerevisiae deletion strains, locus YNL209W, strain ssb2, stronger effect = lower value 1.01 | S. cerevisiae deletion strains, locus YNL233W, strain BNI4, stronger effect = lower value 1.01 | S. cerevisiae deletion strains, locus YNL248C, strain rpa49, stronger effect = lower value 1.01 | S. cerevisiae deletion strains, locus YNL250W, strain rad50, stronger effect = lower value 0.958 | S. cerevisiae deletion strains, locus YNL271C, strain bni1, stronger effect = lower value 0.994 | S. cerevisiae deletion strains, locus YNL298W, strain CLA4, stronger effect = lower value 0.99 | S. cerevisiae deletion strains, locus YNL307C, strain MCK1, stronger effect = lower value 0.948 | S. cerevisiae deletion strains, locus YNL322C, strain KRE1 (second series), stronger effect = lower value 1.02 | S. cerevisiae deletion strains, locus YNL322C, strain KRE1, stronger effect = lower value 0.986 | S. cerevisiae deletion strains, locus YNR049C, strain mso1, stronger effect = lower value 1.01 | S. cerevisiae deletion strains, locus YNR052C, strain pop2, stronger effect = lower value 0.999 | S. cerevisiae deletion strains, locus YOL006C, strain TOP1, stronger effect = lower value 0.953 | S. cerevisiae deletion strains, locus YOL012C, strain htz1 0.797 | S. cerevisiae deletion strains, locus YOL147C, strain pex11, stronger effect = lower value 0.986 | S. cerevisiae deletion strains, locus YOR001W, strain rrp6, stronger effect = lower value 1.02 | S. cerevisiae deletion strains, locus YOR061W, strain CKA2, stronger effect = lower value 0.964 | S. cerevisiae deletion strains, locus YOR069W, strain VPS5, stronger effect = lower value 0.981 | S. cerevisiae deletion strains, locus YOR070C, strain gyp1, stronger effect = lower value 1 | S. cerevisiae deletion strains, locus YOR080W, strain dia2, stronger effect = lower value 0.998 | S. cerevisiae deletion strains, locus YOR083W, strain WHI5, stronger effect = lower value 1 | S. cerevisiae deletion strains, locus YOR106W, strain vam3, stronger effect = lower value 0.99 | S. cerevisiae deletion strains, locus YOR136W, strain idh2, stronger effect = lower value 0.98 | S. cerevisiae deletion strains, locus YOR144C, strain elg1, stronger effect = lower value 0.993 | S. cerevisiae deletion strains, locus YOR184W, strain ser1, stronger effect = lower value 0.94 | S. cerevisiae deletion strains, locus YOR231W, strain MKK1, stronger effect = lower value 0.983 | S. cerevisiae deletion strains, locus YOR265W, strain rbl2, stronger effect = lower value 1.01 | S. cerevisiae deletion strains, locus YOR270C, strain vph1, stronger effect = lower value 0.881 | S. cerevisiae deletion strains, locus YOR290C, strain snf2, stronger effect = lower value 1.02 | S. cerevisiae deletion strains, locus YOR316C, strain cot1, stronger effect = lower value 0.993 | S. cerevisiae deletion strains, locus YPL051W, strain arl3, stronger effect = lower value 0.999 | S. cerevisiae deletion strains, locus YPL055C, strain LGE1, stronger effect = lower value 0.939 | S. cerevisiae deletion strains, locus YPL078C, strain atp4, stronger effect = lower value 1.01 | S. cerevisiae deletion strains, locus YPL106C, strain sse1, stronger effect = lower value 1.06 | S. cerevisiae deletion strains, locus YPL240C, strain hsp82, stronger effect = lower value 1.01 | S. cerevisiae deletion strains, locus YPL241C, strain CIN2, stronger effect = lower value 0.979 | S. cerevisiae deletion strains, locus YPL256C, strain CLN2, stronger effect = lower value 1.02 | S. cerevisiae deletion strains, locus YPR119W, strain clb2, stronger effect = lower value 0.986 | S. cerevisiae deletion strains, locus YPR141C, strain kar3, stronger effect = lower value 0.971 | S. cerevisiae deletion strains, locus YPR163C, strain tif3, stronger effect = lower value 0.995 | S. cerevisiae deletion strains, locus YPR167C, strain met16, stronger effect = lower value 0.99 | S. cerevisiae deletion strains, strain wtn01, stronger effect = lower value 1.01 | S. cerevisiae strains, strain wild type, stronger effect = lower value 0.963
